Measured values published in ChEMBL document CHEMBL3988442, “University of Dundee, Small-Polar-MMV Screening Library” (2021).

target: AMP-activated protein kinase, AMPK (Homo sapiens) (UniProt P54646+O43741+P54619+Q9UGJ0+Q9Y478+Q13131+Q9UGI9); assay: AMP-dependent Kinase enzyme assay. An in vitro enzyme assay that detects ADP turnover that is directly proportional to AMPK activity. This uses naive AMPK that is activated during the assay with MK-8722; type: functional; design: scale not given: direction of the effect not stated beside the values; conditions: 30 µM

Which Percent Effect does the source give for `CC(C)(C)c1ccc(C(=O)NCCCNC(=O)c2cnccn2)cc1` here?
The Percent Effect was 8.31%.

`Cc1cc(NCCc2cnccn2)nc(-c2ccccc2O)n1` was tested. Which Percent Effect did it give?
The Percent Effect was 19.4%.

For `Nc1nccc(N2CCC(c3cc(Cc4ccccc4)n[nH]3)CC2)n1`, which Percent Effect is on record?
Its Percent Effect is 4.14%.

With `CCOC(=O)N(C)C1CCN(Cc2cnc3ccccn23)CC1` as the compound, how does the Percent Effect read?
The Percent Effect was 0.795%.

Which Percent Effect does the source give for `CC(C)c1nn(C)c(N(C)C)c1CNCc1ccnc(N(C)C)c1` here?
Its Percent Effect is -12.6%.

Which Percent Effect does the source give for `O=C(NCCc1cccnc1)c1ccc2nccn2c1` here?
The Percent Effect was 0.0619%.

How did the Percent Effect turn out when `COc1ccccc1CN1CCC(c2nccc(C)n2)C1` (stereo not given) was run?
Its Percent Effect is -3.97%.

How did the Percent Effect turn out when `O=C(CCn1cc(Cl)cn1)N1CCC2(CC1)OCCCC2O` (stereo not given) was run?
The Percent Effect was -8.21%.

How did the Percent Effect turn out when `CCS(=O)(=O)CCCN1CCSCC1c1ccc(Cl)cc1` (stereo not given) was run?
The Percent Effect was -4.64%.

With `OC1CCN(C2CCN(c3ccc(Cn4ccnc4)cn3)CC2)CC1` as the compound, how does the Percent Effect read?
Its Percent Effect is -3.24%.

For `CN1CCCC(c2cccc(-c3ccccc3F)n2)C1` (stereo not given), which Percent Effect is on record?
The Percent Effect was 16.2%.

Which Percent Effect does the source give for `CCOCCC(=O)Nc1cccc(Cl)c1COC` here?
The Percent Effect was -0.185%.

With `Cc1sc(C(=O)N(C)S(C)(=O)=O)cc1-c1ccc(F)cc1` as the compound, how does the Percent Effect read?
Its Percent Effect is -2.1%.

For `Cc1noc(C)c1C(=O)N[C@@H]1CC[C@@H](Oc2ccccc2)[C@@H]1O`, which Percent Effect is on record?
The Percent Effect was 18.4%.

How did the Percent Effect turn out when `CCN(CC)C1CCN(C(=O)Nc2cc(F)c(OC)c(F)c2)C1` (stereo not given) was run?
The Percent Effect was -3.29%.

With `CC(=O)N1CCC(c2ncc(C(=O)Nc3ccc(F)cc3)c(C)n2)CC1` as the compound, how does the Percent Effect read?
Its Percent Effect is -4.39%.

`O=C(CCn1ccc2ncccc2c1=O)N1CCCC1` was tested. Which Percent Effect did it give?
The Percent Effect was -3.54%.

Which Percent Effect does the source give for `O=C(Cc1cccs1)NCc1ccnc(C2CCCOC2)n1` (stereo not given) here?
Its Percent Effect is 12.2%.

With `CN(C)c1ccc(C(=O)Nc2ccn(CCc3ccncc3)n2)cc1` as the compound, how does the Percent Effect read?
Its Percent Effect is 10.3%.

`Cc1nc(COC(=O)c2cccnc2C)no1` was tested. Which Percent Effect did it give?
Its Percent Effect is 3.04%.

With `CCC1(CC)CC(=O)N(CC(O)c2cc(F)ccc2F)C1=O` (stereo not given) as the compound, how does the Percent Effect read?
The Percent Effect was 11.8%.

For `c1ccc(CCCn2ccnc2-c2cn(C3CCNCC3)nn2)nc1`, which Percent Effect is on record?
The Percent Effect was -13.8%.

How did the Percent Effect turn out when `Cc1cc(C(=O)NCCN2CCCCC2C)nn1C(C)(C)C` (stereo not given) was run?
The Percent Effect was 1.65%.

With `CC(Oc1cccc(Cl)c1)C(=O)Nc1cnn(CCN(C)C)c1` (stereo not given) as the compound, how does the Percent Effect read?
Its Percent Effect is -7.28%.

With `CS(=O)(=O)c1ccccc1N[C@@H]1c2ccccc2C[C@@H]1O` as the compound, how does the Percent Effect read?
Its Percent Effect is -13.1%.

How did the Percent Effect turn out when `Cc1ncc(C(=O)N2CCOC(C(=O)N3CCCCCC3)C2)c(C)n1` (stereo not given) was run?
The Percent Effect was -3.31%.

For `Cc1cc(C(=O)NC(C)Cc2ccccc2Cl)n(C)n1` (stereo not given), which Percent Effect is on record?
Its Percent Effect is 7.6%.

`O=C(Cc1c(F)cccc1Cl)Nc1cccc(N2CCCC2)c1` was tested. Which Percent Effect did it give?
The Percent Effect was -5.51%.

For `Cc1ncn(CCNC(=O)Nc2ccc(OC(F)(F)F)cc2)c(=O)c1C`, which Percent Effect is on record?
Its Percent Effect is 2.14%.

With `Cc1cnc(C(=O)N2CCN(c3ncc4c(n3)CCOC4)CC2)cn1` as the compound, how does the Percent Effect read?
The Percent Effect was 15.1%.

For `CN(Cc1noc(C2CC2)n1)C1CCN(CCn2cccn2)C1` (stereo not given), which Percent Effect is on record?
The Percent Effect was 5.76%.

With `CSc1ncccc1C(=O)NC(C)c1cccc(N2CCOC2=O)c1` (stereo not given) as the compound, how does the Percent Effect read?
The Percent Effect was -0.0368%.

For `O=S(=O)(NCc1cn2ccccc2n1)N1CCOCC1`, which Percent Effect is on record?
Its Percent Effect is 9.32%.

Which Percent Effect does the source give for `CCn1nc(C)c(CCN2CC3(CCOC3)CCC2=O)c1C` (stereo not given) here?
Its Percent Effect is -1.79%.

Which Percent Effect does the source give for `Cc1cc(C)c(NC(=O)Nc2cnn(CC(O)CN(C)C)c2)c(C)c1` (stereo not given) here?
The Percent Effect was 0.923%.

With `COCCN(Cc1ccccn1)C(=O)Nc1cccnc1-n1cccn1` as the compound, how does the Percent Effect read?
The Percent Effect was -0.778%.

With `COc1cccc(-c2n[nH]cc2-c2nc(CC3CCN(C)CC3)no2)c1` as the compound, how does the Percent Effect read?
The Percent Effect was -6.69%.

How did the Percent Effect turn out when `FC(F)(F)Oc1ccc(CN2CCCC(n3cncn3)C2)cc1` (stereo not given) was run?
Its Percent Effect is 3.31%.

`COCCC(=O)NCc1ccc(-c2ncncc2C(=O)N(C)C)cc1` was tested. Which Percent Effect did it give?
The Percent Effect was -7.24%.

For `COCCC(=O)N1CCC(c2nnc(-c3ccsc3)o2)CC1`, which Percent Effect is on record?
The Percent Effect was 2.43%.
